{"source": "PubChem BioAssay AID651690", "about": "(Sanford-Burnham Center for Chemical Genomics, 2012)", "biological_target": "Sentrin-specific protease 1 (Homo sapiens) (UniProt Q9P0U3)", "sequence (Q9P0U3 419-644 limits assumed)": "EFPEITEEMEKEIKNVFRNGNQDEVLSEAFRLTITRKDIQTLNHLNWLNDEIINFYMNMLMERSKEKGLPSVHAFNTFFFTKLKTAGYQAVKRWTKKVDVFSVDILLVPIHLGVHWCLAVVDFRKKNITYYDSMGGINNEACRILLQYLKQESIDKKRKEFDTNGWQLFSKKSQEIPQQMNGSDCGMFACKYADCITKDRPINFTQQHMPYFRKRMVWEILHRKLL", "experiment": "human SENP1 catalytic domain inhibitors, confirmation, biochemical, kinetic FRET, single concentration (AID 651690);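 further: 0% = DMSO with enzyme and 100% = no enzyme substrate only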", "details": "recombinant SENP1, CyPet-SUMO1-YPet FRET kinetic cleavage; at 10 µM; hits give high values", "note": "This is one part of the list. A number with no mark means an inactive call. No stated cut-off is given here; in the data, active means inhibition mostly above about 32% (no sharp cut-off); inactive means mostly below about 29%.", "data": [{"molecule": "COc1ccccc1N=Nc1c(O)[nH]c(=S)[nH]c1=O", "values": [{"measurement": "inhibition", "result": 31.3, "unit": "%"}]}]}
